Experimental data published in the supplement of paper PMC3334620.
Over roughly 33,000 sequences, “E-score (-0.5 to 0.5)” has its median near -0.015; the highest 2% begin near 0.3. What follows is part of a selection rich in the highest values, with near analogues and random picks from the rest.

These sequences were tested against T1, Abf1 (UniProt P14164) (assay: PBM E-score (8-mer binding enrichment) (E-score (-0.5 to 0.5)); higher = stronger / more preferred TF binding). Details: protein concentration: 200 nM; construct: GST-full length.
T1 sequence: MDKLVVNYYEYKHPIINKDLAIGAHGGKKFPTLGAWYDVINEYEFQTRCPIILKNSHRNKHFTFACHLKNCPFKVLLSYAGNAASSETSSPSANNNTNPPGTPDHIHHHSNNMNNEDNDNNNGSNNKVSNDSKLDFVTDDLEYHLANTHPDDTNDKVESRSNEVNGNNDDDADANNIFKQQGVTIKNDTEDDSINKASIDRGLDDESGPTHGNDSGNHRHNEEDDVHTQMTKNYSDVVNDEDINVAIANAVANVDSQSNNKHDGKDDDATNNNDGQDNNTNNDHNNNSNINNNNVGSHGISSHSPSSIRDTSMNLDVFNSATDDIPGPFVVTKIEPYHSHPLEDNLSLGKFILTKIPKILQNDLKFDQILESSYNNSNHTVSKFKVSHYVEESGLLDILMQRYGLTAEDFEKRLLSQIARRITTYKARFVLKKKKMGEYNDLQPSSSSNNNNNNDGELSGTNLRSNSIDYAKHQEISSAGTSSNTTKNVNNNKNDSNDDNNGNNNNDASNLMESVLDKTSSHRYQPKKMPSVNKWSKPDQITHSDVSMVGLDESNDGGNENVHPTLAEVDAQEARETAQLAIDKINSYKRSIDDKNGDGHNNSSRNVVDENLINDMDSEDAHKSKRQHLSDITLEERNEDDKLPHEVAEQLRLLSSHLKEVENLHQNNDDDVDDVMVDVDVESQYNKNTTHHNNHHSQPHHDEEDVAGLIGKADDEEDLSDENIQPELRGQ
Description: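 Universal 'all 10-mer' protein binding microarrays (Agilent AMADID 015681) probed with GST-tagged S. cerevisiae TFs (full-length or DBD) made by in vitro transcription/translation (PURExpress), about 100-200 nM. Bound TF was detected with fluorescent anti-GST. Each ungapped 8-mer (which stands for itself and its reverse complement) is scored by the PBM enrichment score (E-score), a modified Wilcoxon-Mann-Whitney statistic from -0.5 to +0.5, computed with the Universal PBM Analysis Suite. Scale: above 0.35 generally sequence-specific binding.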

Row | Sequence | PBM E-score
1 | CTGCCGAC | -0.121
2 | CTATGATA | 0.143
3 | ATTGATAG | -0.0465
4 | GCTGATGA | 0.199
5 | GAAGAAAC | -0.133
6 | GCCGTAGA | 0.371
7 | GATAAATA | 0.257
8 | GCGTACGC | -0.158
9 | AGCTCGTA | 0.149
10 | CAGACCTC | 0.00051
11 | CATGCCGG | -0.00463
12 | TATTATCA | 0.34
13 | GGATAAAA | 0.158
14 | TACACTAA | 0.114
15 | AGTGATCA | 0.416
16 | GGCGTATA | -0.0363
17 | AAGAATGA | 0.293
18 | CAATGAAC | -0.0206
19 | ACATCTGA | -0.0545
20 | CCCGTACC | 0.182
21 | CTGTGAAC | 0.0459
22 | GTCTCAAA | 0.161

Row | Sequence | PBM E-score
23 | CAGGTAAG | -0.0344
24 | CAATACGG | 0.228
25 | ACAGATTG | -0.0933
26 | GAAACCAC | -0.124
27 | TAGTGTGA | 0.137
28 | CAGTGAAA | 0.0736
29 | TAATGACA | 0.376
30 | ATTATACA | 0.0365
31 | CAACGAAA | 0.23
32 | CGTTATAG | 0.105
33 | CGCACCAA | -0.0891
34 | AGTTTATA | 0.0788
35 | CGGCGCCC | -0.143
36 | GATGGAGA | -0.00795
37 | CTAATCAC | 0.251
38 | ATCATCAT | 0.376
39 | CGTACTCC | 0.203
40 | GAACTTCC | -0.12
41 | AGTGAGAT | 0.147
42 | CGATTGGA | -0.00974
43 | CGAGGGAC | -0.189
44 | ACGACAGA | 0.308

Row | Sequence | PBM E-score
45 | AATGATGT | 0.325
46 | AAGCGCCA | -0.247
47 | GGAGACTA | -0.107
48 | ACTCCCAT | -0.029
49 | CGGTGACC | 0.0798
50 | ACGCTGAT | 0.0221
51 | CTCCCCAC | -0.0818
52 | AAGATATG | 0.283
53 | AGATACGG | 0.129
54 | AGCACTAA | 0.154
55 | AATGATGC | 0.196
56 | CATCACAA | 0.0688
57 | ACCGTACG | 0.34
58 | ATTAGTGG | 0.1
59 | CGAATTCC | -0.0103
60 | GACTTCTC | 0.167
61 | ATTACGGA | 0.303
62 | GTGATTAA | 0.249
63 | AGTAAATA | 0.103
64 | GATCACGA | 0.301
65 | CATATTAA | 0.315
66 | CTTACGAA | 0.216

Row | Sequence | PBM E-score
67 | AGCTAGGG | -0.309
68 | CCCACAAC | -0.0362
69 | CCTCCGTA | 0.116
70 | ACTCTGAT | 0.043
71 | ATCACTAC | 0.375
72 | CATGATAA | 0.356
73 | AGTCAGCC | -0.181
74 | GACACTTA | -0.0374
75 | AGCACGGC | 0.0922
76 | GACTGAAA | -0.037
77 | CCTCCAGC | -0.322
78 | CTCCCGGA | -0.117
79 | CATATACC | -0.0104
80 | ACTTTGTC | 0.217
81 | CAATGATG | 0.106
82 | CATCACCA | 0.176
83 | CAACGATC | 0.103
84 | ACACGACT | 0.0619
85 | CGAGGATA | 0.0582
86 | CTGTCGCC | -0.202
87 | AGTGACAG | 0.292
